A short description of assay [1]: NCI Yeast Anticancer Drug Screen. Data for the rad50 strain (AID 155).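 Also: 0% = growth of vehicle-only cultures of the same strain.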 The conditions noted are these: S. cerevisiae rad50 strain growth inhibition; at 50.0 µM; stronger effect = higher value. The method in brief:
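Vehicle-treated cultures provide the reference for the growth inhibition reported for compound-exposed, repair-deficient yeast.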

Assay [2] in a line: NCI Yeast Anticancer Drug Screen. Data for the mec2-1 strain (AID 157). To be noted: S. cerevisiae mec2-1 strain, at 50.0 µM, stronger effect = higher value. The method in brief: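 Using mec2-1 yeast: add compound, measure growth, express inhibition versus vehicle-treated cultures.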
A short description of assay [3]: NCI Yeast Anticancer Drug Screen. Data for the sgs1 mgt1 strain (AID 161).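 Also: 0% = growth of cultures given vehicle only.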 To be noted: S. cerevisiae sgs1 mgt1 strain, at 50.0 µM, stronger effect = higher value. The essentials:
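Growth of a repair-deficient yeast mutant was monitored after compound treatment and expressed as inhibition relative to vehicle-treated cultures.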

The nature of assay [4]: NCI Yeast Anticancer Drug Screen. Data for the cln2 rad14 strain (AID 165).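 Also: 0% = growth equal to vehicle treated cultures.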 To be noted: S. cerevisiae cln2 rad14 strain, at 50.0 µM, stronger effect = higher value. The method in brief:
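Yeast strain cln2 rad14, bearing defects in cell cycle control and DNA repair, serves as the test system; values reflect growth inhibition compared with vehicle.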

The nature of assay [5]: NCI Yeast Anticancer Drug Screen. Data for the bub3 strain (AID 167). The conditions noted are these: S. cerevisiae bub3 mutant strain, at 50.0 µM, stronger effect = higher value. The essentials:
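Mutant yeast screening strain plus compound; vehicle-treated cultures serve as the 0% inhibition reference.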

A short description of assay [6]: NCI Yeast Anticancer Drug Screen. Data for the mlh1 rad18 strain (AID 175). The conditions noted are these: S. cerevisiae mlh1 rad18 strain growth inhibition; at 50.0 µM; stronger effect = higher value. The essentials:
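Steps: expose repair-defective yeast to compound; measure growth; express inhibition against vehicle-treated controls.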

Compounds without any hit were thinned out: in the full panel of roughly 79,000, 15% have a hit. Values without a mark were called inactive. Activity calls are given as the source filed them. Rule as the data show it: active = growth inhibition above about 70%; inactive = the rest. Where a SMILES comes first, the peptide text is derived from it.

Consider `Cc1cc(C)nc(NS(=O)(=O)c2ccc(NC(=O)c3cccn4c(=O)c5ccccc5nc34)cc2)n1`, for which the growth inhibition in assay [1] is 12.7%; in assay [2] it was 0.6%; in assay [3] it was 16.9%; in assay [4], 27.6%; in assay [5], 27.1%; in assay [6], 0.25%.

With `C=CN1C(=O)NC2(CCCCC2)C1=O`, the growth inhibition is -33.8% in assay [1]; -40% in assay [2]; -40.4% in assay [3]; 7.55% in assay [4]; -10.3% in assay [5]; -25.6% in assay [6].

Regarding `CCN(CCNc1cc(OC)cc2cccnc12)CC(C)C`, the growth inhibition in assay [1] was 22.8%; in assay [2], 9.65%; in assay [3], 1.8%; in assay [4], 13.8%; in assay [5], 6.85%; in assay [6], 17%.

As for `CC(=O)NC(CO)C(=O)NC(Cc1ccc(O)cc1)C(=O)NCC(N)=O` (stereo not drawn) (Ac-Ser-Tyr-Gly-NH2; configuration not given here), the growth inhibition was -26.7% in assay [1]; -23.5% in assay [2]; -9.4% in assay [3]; 18.8% in assay [4]; 10.9% in assay [5]; -6.8% in assay [6].

In the case of `CCOc1ccccc1C(=O)Oc1ccc(C)cc1`, the growth inhibition in assay [1] is -4.6%; in assay [2] it was -19.2%; in assay [3] it was 7.1%; in assay [4] it was -3.85%; in assay [5] it was -5.5%; in assay [6], 24.1%.

With `O=C(O)CSCc1ccccc1Cl`, the growth inhibition in assay [1] is 1.6%; in assay [2] it was -6.05%; in assay [3], -9.5%; in assay [4] it was 8.25%; in assay [5], -13.1%; in assay [6] it was -11.1%.

As for `N#C/C(=C\c1ccc2[nH]ccc2c1)C(=O)NCCCCNC(=O)/C(C#N)=C/c1ccc2[nH]ccc2c1`, the growth inhibition was 5.35% in assay [1]; 23.2% in assay [2]; 10.4% in assay [3]; -21.4% in assay [4]; 9.65% in assay [5]; 5.7% in assay [6].

`CC1=C(C(=O)NCCc2ccccc2)CC(C(=O)NCCc2ccccc2)=C(C)N1`: the growth inhibition in assay [1] is -9.8%; in assay [2], 6.4%; in assay [3], 5.75%; in assay [4], 14.5%; in assay [5], -13.2%; in assay [6] it was -32.1%.

As for `Cc1ccc2c(c1)-c1nc3nnnn3nc1C(C)(C)O2`, the growth inhibition in assay [1] is 21%; in assay [2], 6.8%; in assay [3] it was 34%; in assay [4] it was -6.85%; in assay [5], 15.1%; in assay [6], 26.8%.

With `CCCc1cc(C(=O)N/N=C/c2ccc([N+](=O)[O-])cc2)c2ccccc2n1`, the growth inhibition in assay [1] was -28.3%; in assay [2] it was -3.2%; in assay [3] it was 0.1%; in assay [4], -40.5%; in assay [5] it was 9.5%; in assay [6], -2.8%.

As to `O=C1NC(=Nc2ccccc2Cl)SC1C(=O)Nc1ccc([N+](=O)[O-])cc1[N+](=O)[O-]` (stereo unspecified), the growth inhibition in assay [1] is 8.1%; in assay [2], 7.85%; in assay [3], -34.4%; in assay [4], -28.6%; in assay [5], 7.6%; in assay [6], -12.1%.

`O=c1[nH]c2cc(Cl)c(Cl)cc2c2ccc(Cl)cc12`: the growth inhibition was 12.2% in assay [1]; -5.55% in assay [2]; -0.35% in assay [3]; -38% in assay [4]; -15.6% in assay [5]; -14.1% in assay [6].

`NC(=S)N/N=C/C1=C(Cl)c2ccccc2C1`: the growth inhibition in assay [1] was 7.45%; in assay [2], 6.5%; in assay [3] it was 1.15%; in assay [4], -4.45%; in assay [5], -2.55%; in assay [6], 13.2%.

Consider `C=C1C(C)C2C(Cc3ccccc3)NC(=O)C23OC(=O)/C=C\CC(=O)CCC(C)C/C=C/C3C1O` (stereo unspecified), for which the growth inhibition is 91.4% (active) in assay [1]; 93.2% (active) in assay [2]; 93% (active) in assay [3]; 90.8% (active) in assay [4]; 90.8% (active) in assay [5]; 91.2% (active) in assay [6].

For `C/C=C/C(O)CC` (stereo unspecified), the growth inhibition was 13.8% in assay [1]; -38.4% in assay [2]; 3.2% in assay [3]; -0.85% in assay [4]; -10.8% in assay [5]; 0.5% in assay [6].

`CN(C)CC(C(N)=O)C(N)=O`: the growth inhibition in assay [1] is -26.1%; in assay [2], -18.8%; in assay [3], -19.8%; in assay [4], 9.6%; in assay [5] it was -10.5%; in assay [6], 7.45%.

`Clc1ccccc1N=NNc1ccccc1Cl`: the growth inhibition is 15.8% in assay [1]; -2.4% in assay [2]; 7.05% in assay [3]; -29.5% in assay [4]; 6.35% in assay [5]; 6.75% in assay [6].

Consider `CCCn1c(=O)n(C)c(=O)c2c1ncn2C`, for which the growth inhibition in assay [1] was -5.15%; in assay [2], -2.25%; in assay [3], 13.2%; in assay [4], -28.1%; in assay [5], 4.1%; in assay [6], 13.5%.

Regarding `NCCCCCCCCCCCCN`, the growth inhibition was -6.15% in assay [1]; -11.8% in assay [2]; -0.3% in assay [3]; -37.2% in assay [4]; -13.5% in assay [5]; 19% in assay [6].

With `COc1ccc(Br)cc1C=Nc1ccccc1`, the growth inhibition in assay [1] was 14.9%; in assay [2], 3.05%; in assay [3] it was 19.2%; in assay [4], -8.05%; in assay [5] it was 9.05%; in assay [6], 4.85%.

On to `C=C(C)CCCC(C)C(O)C=O` (stereo unspecified), for which the growth inhibition was -8.85% in assay [1]; 1.15% in assay [2]; 1.55% in assay [3]; 1.75% in assay [4]; -5.35% in assay [5]; -12.7% in assay [6].

(Values after PubChem BioAssay (NCI).)
